Experimental data published in the supplement of paper PMC11732987, “Enantioselective OTUD7B fragment discovery through chemoproteomics screening and high-throughput optimisation” (Communications Chemistry, 2025).

Legend:
Assay in all cases: log2 ratio of Biotin-Ahx-Ub-VS probe labelling (fragment/DMSO); higher = less target engagement (more negative = stronger competition), active = hit call of the paper (q ≤ 0.05, log2 ratio ≤ -1)
Settings in all cases: compound concentration: 200 uM; treatment time: 3 h
USP16 = USP16 (UniProt Q9Y5T5)
Outline: (§1)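 Labelled DUBs were enriched with NeutrAvidin, digested with LysC and trypsin, and run by diaPASEF LC-MS/MS. The labelling used Biotin-Ahx-Ub-VS at 0.5 µM final for 1 h on HEK293T lysate (495 µg per sample) previously treated in triplicate with fragment at 200 µM or vehicle for 3 h. Values are average log2 fragment/vehicle ratios by unpaired t-test on global-median-normalised Spectronaut quantities of proteins with ≥2 unique peptides.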

USP19 = target: T1, USP19 (UniProt O94966)
T1 sequence (whole entry): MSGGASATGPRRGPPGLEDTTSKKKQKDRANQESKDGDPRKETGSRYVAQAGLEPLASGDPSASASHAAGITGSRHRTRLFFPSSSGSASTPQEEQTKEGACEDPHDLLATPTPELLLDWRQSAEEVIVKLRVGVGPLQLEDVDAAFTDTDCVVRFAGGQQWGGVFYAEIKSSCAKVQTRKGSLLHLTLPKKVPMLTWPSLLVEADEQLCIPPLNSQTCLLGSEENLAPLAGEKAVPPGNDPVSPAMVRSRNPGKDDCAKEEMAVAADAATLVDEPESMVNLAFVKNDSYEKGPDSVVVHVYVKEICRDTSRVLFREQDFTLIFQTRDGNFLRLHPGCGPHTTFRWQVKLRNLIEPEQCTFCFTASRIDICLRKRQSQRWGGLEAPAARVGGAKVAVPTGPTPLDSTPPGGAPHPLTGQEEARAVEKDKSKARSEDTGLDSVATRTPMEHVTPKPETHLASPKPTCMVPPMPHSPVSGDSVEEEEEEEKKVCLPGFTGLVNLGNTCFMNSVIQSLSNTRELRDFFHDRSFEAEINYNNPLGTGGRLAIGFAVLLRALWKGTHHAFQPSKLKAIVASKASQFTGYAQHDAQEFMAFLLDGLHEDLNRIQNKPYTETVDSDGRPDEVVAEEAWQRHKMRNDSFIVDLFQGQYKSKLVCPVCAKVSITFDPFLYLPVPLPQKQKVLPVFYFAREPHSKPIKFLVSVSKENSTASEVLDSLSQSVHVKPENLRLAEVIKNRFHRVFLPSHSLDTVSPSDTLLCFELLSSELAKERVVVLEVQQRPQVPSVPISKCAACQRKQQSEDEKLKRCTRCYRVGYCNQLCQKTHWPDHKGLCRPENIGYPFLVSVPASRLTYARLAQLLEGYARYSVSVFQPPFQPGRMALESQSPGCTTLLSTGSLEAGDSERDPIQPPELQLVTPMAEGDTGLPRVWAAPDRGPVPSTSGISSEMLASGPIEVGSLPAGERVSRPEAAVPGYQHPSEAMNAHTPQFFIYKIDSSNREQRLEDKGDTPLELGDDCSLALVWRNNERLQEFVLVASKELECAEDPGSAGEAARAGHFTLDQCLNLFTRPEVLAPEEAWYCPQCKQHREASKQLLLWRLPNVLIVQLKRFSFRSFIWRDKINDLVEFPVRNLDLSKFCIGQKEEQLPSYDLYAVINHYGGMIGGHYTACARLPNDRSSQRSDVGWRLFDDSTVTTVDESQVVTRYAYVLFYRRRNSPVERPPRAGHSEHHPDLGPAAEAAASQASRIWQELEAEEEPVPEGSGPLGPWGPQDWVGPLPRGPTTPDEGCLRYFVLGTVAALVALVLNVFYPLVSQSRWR
Outline: as §1

USP24 = USP24 (UniProt Q9UPU5)
Outline: as §1

USP25 = target: T2, USP25 (UniProt Q9UHP3)
T2 sequence (whole entry): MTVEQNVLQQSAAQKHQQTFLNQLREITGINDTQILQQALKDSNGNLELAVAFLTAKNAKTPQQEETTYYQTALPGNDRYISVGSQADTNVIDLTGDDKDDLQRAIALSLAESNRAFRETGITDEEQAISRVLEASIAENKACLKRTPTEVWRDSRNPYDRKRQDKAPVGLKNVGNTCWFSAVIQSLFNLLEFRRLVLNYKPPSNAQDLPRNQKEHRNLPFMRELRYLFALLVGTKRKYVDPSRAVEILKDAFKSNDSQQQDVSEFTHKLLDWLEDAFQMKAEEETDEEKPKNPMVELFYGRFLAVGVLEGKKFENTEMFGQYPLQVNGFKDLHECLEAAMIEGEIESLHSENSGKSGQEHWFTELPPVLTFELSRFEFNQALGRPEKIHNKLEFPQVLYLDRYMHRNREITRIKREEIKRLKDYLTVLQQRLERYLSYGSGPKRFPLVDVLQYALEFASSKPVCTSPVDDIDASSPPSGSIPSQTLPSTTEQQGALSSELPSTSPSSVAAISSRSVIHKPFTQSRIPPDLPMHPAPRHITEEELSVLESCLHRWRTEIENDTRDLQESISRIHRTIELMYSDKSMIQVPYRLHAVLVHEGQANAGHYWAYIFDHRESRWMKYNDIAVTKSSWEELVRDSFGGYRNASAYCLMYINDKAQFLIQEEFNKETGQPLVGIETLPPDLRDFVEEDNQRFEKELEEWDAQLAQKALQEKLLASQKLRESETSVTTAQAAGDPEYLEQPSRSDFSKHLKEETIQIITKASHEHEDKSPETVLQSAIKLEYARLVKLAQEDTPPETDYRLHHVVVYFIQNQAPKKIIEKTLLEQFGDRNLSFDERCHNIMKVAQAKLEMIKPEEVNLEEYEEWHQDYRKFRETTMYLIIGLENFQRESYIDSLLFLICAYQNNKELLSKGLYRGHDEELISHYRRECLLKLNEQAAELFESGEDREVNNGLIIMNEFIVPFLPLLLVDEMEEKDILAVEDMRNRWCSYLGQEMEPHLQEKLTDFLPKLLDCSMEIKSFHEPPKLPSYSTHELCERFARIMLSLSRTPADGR
Outline: as §1

USP28 = target: T3, USP28 (UniProt Q96RU2)
T3 sequence (whole entry): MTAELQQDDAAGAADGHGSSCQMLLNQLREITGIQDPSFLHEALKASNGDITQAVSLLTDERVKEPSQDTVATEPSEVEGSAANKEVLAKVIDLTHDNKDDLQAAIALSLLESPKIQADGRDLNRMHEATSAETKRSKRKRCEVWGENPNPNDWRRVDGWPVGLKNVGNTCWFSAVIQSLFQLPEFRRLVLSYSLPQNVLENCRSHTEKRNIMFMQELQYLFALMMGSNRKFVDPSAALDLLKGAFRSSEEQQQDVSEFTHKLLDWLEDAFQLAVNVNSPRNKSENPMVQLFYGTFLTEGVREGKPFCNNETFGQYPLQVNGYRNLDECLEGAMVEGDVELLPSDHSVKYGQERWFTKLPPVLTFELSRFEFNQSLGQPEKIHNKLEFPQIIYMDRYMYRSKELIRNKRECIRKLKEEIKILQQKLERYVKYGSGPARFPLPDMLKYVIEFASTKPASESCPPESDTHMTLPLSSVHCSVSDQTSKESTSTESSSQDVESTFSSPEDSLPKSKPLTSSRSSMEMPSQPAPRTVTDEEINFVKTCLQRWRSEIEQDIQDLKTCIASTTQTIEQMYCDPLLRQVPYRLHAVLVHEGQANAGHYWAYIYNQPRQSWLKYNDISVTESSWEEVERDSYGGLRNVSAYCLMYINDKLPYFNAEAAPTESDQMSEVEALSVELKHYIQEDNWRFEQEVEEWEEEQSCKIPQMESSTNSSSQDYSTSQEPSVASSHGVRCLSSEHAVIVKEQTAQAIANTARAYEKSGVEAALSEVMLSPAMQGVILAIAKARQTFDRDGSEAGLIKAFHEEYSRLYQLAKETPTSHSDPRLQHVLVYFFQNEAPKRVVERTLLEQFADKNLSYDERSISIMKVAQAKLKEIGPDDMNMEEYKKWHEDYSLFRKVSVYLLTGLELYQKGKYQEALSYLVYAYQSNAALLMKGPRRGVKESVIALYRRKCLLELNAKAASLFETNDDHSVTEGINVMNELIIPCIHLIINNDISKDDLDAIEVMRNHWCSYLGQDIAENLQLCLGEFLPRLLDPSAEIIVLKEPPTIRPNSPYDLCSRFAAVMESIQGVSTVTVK
Outline: as §1

Measured: log2 ratio of Biotin-Ahx-Ub-VS probe labelling

USP24, sequence (Q9UPU5 whole entry): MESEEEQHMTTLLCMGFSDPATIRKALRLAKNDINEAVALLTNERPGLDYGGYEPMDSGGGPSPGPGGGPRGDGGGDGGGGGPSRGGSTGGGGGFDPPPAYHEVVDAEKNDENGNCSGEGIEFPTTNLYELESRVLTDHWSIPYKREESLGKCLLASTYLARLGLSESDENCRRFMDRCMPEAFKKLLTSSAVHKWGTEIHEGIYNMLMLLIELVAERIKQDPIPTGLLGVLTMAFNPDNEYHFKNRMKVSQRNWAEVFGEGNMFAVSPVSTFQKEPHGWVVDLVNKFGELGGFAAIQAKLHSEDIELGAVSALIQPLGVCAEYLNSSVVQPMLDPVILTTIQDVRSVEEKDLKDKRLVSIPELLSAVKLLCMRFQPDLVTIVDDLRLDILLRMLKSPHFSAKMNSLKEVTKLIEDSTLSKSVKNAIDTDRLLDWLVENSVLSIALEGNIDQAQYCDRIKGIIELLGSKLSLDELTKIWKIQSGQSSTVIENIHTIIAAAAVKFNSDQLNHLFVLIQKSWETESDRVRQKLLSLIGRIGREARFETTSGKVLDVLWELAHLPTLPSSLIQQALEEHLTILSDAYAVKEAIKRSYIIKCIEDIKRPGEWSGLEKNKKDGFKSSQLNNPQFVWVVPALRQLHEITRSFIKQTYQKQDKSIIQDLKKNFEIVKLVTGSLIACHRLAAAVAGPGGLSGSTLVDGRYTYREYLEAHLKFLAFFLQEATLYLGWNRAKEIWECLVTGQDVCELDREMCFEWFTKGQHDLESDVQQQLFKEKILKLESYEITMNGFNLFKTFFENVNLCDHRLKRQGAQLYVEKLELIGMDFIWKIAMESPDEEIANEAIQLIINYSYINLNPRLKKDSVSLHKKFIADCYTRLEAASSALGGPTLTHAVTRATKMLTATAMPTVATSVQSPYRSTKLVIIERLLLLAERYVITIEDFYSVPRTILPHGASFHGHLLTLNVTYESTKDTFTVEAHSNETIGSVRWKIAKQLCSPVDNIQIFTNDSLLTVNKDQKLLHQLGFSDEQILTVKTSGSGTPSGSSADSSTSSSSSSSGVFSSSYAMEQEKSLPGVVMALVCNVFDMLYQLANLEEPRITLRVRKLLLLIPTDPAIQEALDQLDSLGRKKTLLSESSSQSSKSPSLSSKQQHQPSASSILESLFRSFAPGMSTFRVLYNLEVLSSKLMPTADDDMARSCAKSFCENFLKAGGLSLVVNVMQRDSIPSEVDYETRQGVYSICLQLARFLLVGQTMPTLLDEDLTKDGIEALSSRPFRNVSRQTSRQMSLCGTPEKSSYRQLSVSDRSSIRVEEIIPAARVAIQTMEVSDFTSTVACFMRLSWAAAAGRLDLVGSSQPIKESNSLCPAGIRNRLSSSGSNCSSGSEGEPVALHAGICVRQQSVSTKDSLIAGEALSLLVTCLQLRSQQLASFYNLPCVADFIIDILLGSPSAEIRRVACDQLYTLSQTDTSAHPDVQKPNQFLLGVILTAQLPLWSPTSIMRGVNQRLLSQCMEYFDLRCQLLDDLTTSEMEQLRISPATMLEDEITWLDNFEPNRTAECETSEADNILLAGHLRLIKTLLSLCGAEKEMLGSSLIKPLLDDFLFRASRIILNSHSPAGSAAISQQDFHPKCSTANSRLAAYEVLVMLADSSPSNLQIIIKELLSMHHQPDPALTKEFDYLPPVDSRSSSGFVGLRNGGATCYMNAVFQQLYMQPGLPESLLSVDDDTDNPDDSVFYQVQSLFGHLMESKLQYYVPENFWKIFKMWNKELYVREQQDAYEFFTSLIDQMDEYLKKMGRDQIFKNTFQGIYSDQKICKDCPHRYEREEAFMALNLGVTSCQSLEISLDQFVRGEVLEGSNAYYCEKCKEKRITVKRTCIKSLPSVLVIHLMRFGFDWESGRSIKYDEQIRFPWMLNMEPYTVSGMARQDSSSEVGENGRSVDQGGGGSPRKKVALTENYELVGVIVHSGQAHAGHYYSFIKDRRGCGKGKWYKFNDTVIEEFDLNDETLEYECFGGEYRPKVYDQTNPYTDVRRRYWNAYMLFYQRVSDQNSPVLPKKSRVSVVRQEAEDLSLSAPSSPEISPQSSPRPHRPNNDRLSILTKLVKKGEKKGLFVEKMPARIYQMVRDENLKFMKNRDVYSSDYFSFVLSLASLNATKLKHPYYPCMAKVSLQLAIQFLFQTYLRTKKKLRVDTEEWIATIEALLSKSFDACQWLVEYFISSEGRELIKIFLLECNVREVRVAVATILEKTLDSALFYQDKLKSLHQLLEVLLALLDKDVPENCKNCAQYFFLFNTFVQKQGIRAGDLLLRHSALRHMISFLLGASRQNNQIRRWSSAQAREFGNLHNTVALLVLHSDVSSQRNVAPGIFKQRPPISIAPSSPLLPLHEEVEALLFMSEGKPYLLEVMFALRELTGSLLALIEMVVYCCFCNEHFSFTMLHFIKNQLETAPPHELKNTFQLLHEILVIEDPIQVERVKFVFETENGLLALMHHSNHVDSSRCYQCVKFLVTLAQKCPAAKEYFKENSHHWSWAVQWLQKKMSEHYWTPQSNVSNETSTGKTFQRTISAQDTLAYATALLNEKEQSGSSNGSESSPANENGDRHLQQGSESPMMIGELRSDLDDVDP
USP16, sequence (Q9Y5T5 whole entry, looked up, the tested form may be a part): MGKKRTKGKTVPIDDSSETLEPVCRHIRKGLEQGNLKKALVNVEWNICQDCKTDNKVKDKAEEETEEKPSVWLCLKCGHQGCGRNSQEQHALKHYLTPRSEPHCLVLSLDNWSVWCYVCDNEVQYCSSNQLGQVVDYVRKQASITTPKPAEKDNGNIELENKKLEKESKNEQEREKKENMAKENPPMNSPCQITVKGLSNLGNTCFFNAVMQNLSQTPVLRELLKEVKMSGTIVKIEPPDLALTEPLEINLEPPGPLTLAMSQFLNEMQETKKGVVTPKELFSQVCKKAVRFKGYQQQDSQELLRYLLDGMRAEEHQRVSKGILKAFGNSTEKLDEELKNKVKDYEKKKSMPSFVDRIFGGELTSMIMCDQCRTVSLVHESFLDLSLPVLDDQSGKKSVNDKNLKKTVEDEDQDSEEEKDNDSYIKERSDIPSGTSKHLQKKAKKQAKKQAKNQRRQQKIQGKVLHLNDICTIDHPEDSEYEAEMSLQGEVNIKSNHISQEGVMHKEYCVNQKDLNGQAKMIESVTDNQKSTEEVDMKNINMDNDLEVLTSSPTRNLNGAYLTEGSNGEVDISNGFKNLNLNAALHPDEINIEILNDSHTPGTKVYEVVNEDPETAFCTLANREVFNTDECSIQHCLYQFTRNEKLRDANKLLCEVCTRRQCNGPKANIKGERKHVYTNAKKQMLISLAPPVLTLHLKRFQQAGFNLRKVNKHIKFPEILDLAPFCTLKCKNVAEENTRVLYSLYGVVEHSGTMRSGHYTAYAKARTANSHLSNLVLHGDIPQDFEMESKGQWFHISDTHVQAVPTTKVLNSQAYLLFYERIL

O=C(CCl)NCCc1cccc2ccccc12
inactive: USP16 -0.496 | USP19 0.0202 | USP24 -0.0928 | USP25 -0.0781 | USP28 -0.212
